# Shown are actives, neighbours in structure and some others; about 11% of the full set was active somewhere.
# PLK1 PBD block: qHTS for Inhibitors of PLK1-PDB (polo-like kinase 1 - polo-box domain): Primary Screen; Plk1 PBD binding of FITC phosphopeptide, fluorescence polarization; Potency, µM, for the others: max response, negative = inhibition, hits mostly inhibitors; AID 720504, 2013; actives 2.8% (n = 360,000); note: series mostly up to about 57 µM; % is set by controls: 0 for no effect and ±100 for the full control effect; nearly all actives have a fitted effect of over 65% in size
# BAZ2B block: qHTS Assay for Inhibitors of BAZ2B; Bromodomain adjacent to zinc finger domain protein 2B (Homo sapiens), Q9UIF8; AlphaScreen BAZ2B-H3K14Ac peptide displacement; Potency, µM (top dose mostly 114 µM), inactives show top-dose activity change, negative = inhibition, hits mostly inhibitors; actives 4.4% (n = 360,000); AID 504333, 2011; note: % is set by controls: 0 for no effect and ±100 for the full control effect; nearly all actives have a fitted effect of over 60% in size
#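 Inhibition is scored as reduced AlphaScreen emission. The BAZ2B/b-H3(5-23)K14Ac complex (50 nM each) in PBS pH 7.4, 0.01% Tween-20 meets compound (up to 110 uM) for 30 min at RT before bead addition.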
# HP1b binding inh: HTS for Inhibitors of HP1-beta Chromodomain Interactions with Methylated Histone Tails | Chromobox protein homolog 1 (Homo sapiens), P83916 | AlphaScreen HP1-beta / biotin-H3K9me3 peptide binding | Potency, µM (top dose mostly 114 µM), inactives show top-dose activity change, negative = inhibition, usual class: inhibitors | actives 0.56% (n = 390,000); note: nearly all actives have a fitted effect of over 70% in size
#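 Compound inhibition of the preformed complex between 50 nM HP1-beta and 50 nM biotinylated H3K9me3 peptide was read by AlphaScreen. Buffer was PBS pH 7.4 with 0.01% Tween-20. Incubations ran 30 min at room temperature, with 10 ug/mL donor/acceptor beads.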
# G9a inh: qHTS Assay for Inhibitors of Histone Lysine Methyltransferase G9a; Histone-lysine N-methyltransferase EHMT2 (Homo sapiens), Q96KQ7; G9a H3K9 monomethylation, AlphaScreen, 2 h; Potency, µM (titrated, usually from 102 µM), without a hit: at the top dose activity, negative = inhibition, usual class: inhibitors; actives 8.8% (n = 350,000); AID 504332, 2011; note: % is set by controls: 0 for no effect and ±100 for the full control effect; nearly all actives have a fitted effect of over 75% in size
#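 Chemiluminescent proximity detection of H3K9 monomethylation, read after 10 min bead incubation in the dark. Reaction: 20 nM G9a, 500 nM biotin-H3K9 peptide, 20 uM SAM cofactor, 2 h, room temperature, following 15 min enzyme-compound preincubation.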
# VDR inhibitor: Inhibitors of the vitamin D receptor (VDR): qHTS | VDR-SRC2-3 peptide fluorescence polarization, 2 h | Potency, µM, for inactives: max response, negative = inhibition, actives largely listed as inhibitors | actives 0.93% (n = 400,000); note: % is set by controls: 0 for no effect and ±100 for the full control effect
#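 Signal is fluorescence polarization, reporting how far test compounds block the interaction of VDR with the SRC2-3 coregulator peptide after a 2 h room-temperature incubation.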
# JMJD2A Tudor: qHTS Assay for Inhibitors of JMJD2A-Tudor Domain. AlphaScreen JMJD2A-Tudor / H3K4me3 peptide binding. AID 504339, 2011. actives 4.4% (n = 390,000). Lysine-specific demethylase 4A (Homo sapiens), O75164. Potency, µM (series often up to 114 µM), for the others: at the highest dose activity change, negative = inhibition, usual class: inhibitors; note: % is set by controls: 0 for no effect and ±100 for the full control effect; nearly all actives have a fitted effect of over 50% in size
# The depositor's hits bear a star; ? = inconclusive; . = no result given; ! = not confirmed by another sample; [ ] = dose if it differs, or a comment. Calls come from the whole dose curve; as a rule, active = well fitted curve in the direction sought with a large enough effect; inconclusive = small, poorly fitted or top-dose-only effect, or another doubt; inactive = no such curve, though single readings can be large; an effect the other way counts as inactive or inconclusive. Potency is the fitted concentration of half-maximal effect.
SMILES,PLK1 PBD block,BAZ2B block,HP1b binding inh,G9a inh,VDR inhibitor,JMJD2A Tudor
O=C(CNCc1ccc(Cl)cc1)Nc1ccc(C(=O)N2CCCCCC2)cc1,0%,50µM*,?,7.9µM*,-8%,3.5µM*
CCOC(=O)c1cc(C)nc(SC)c1C#N,-7%,-1%,67%,50µM*,1%,12%
O=C1C(Cc2ccccc2)Nc2ncnc(N3CCOCC3)c2N1Cc1ccc(Cl)cc1 (stereo not drawn),27µM*!,-26%,18%,4.5µM*,-11%,?
CCOC(=O)CSc1nc(-c2ccc(Cl)cc2)cc(C(F)(F)F)c1C#N,.,16%,86%,27%[59 µM],-26%,62%
COc1cc(NC(=O)CSc2nc(=O)n(CCCN3CCOCC3)c3c2CCC3)cc(OC)c1,-1%,11%,36%,1%,-15%,-17%
COC(=O)c1c(-c2cccs2)csc1NC(=O)COc1ccc(C(C)(C)C)cc1,.,-15%,-17%,4µM*,-15%,-8%
COC(=O)c1cc(C(=O)NCc2ccc3c(c2)OCO3)cc([N+](=O)[O-])c1,-13%,-1%,40%,-7%[0.501 µM],15%,-27%
COC1=C(Nc2ccccc2OC)C(=O)c2ccccc2C1=O,1%,8.9µM*,35µM*,-161%[59 µM],6%,45µM*
COc1cc(/C=N/N2CCN(Cc3ccccc3)CC2)cc(OC)c1OC(C)=O,-18%,?,-8%,50µM*,13%,?
COc1cc(C2C(=O)N(C3CCCCCC3)CC(=O)N2CCc2ccccc2)ccc1OC(C)C (stereo not drawn),.,-3%,35%,-4%[59 µM],19%,-11%
O=C(NNc1ccccc1)Nc1ccccc1F,-13%,?,4%,50µM*,7%,-13%
Cc1cc(C)c2nc(-c3ccccn3)cc(C(=O)NCCc3ccc(S(N)(=O)=O)cc3)c2c1,30µM*,9%,15%,35µM*,17%,-17%
CC(=O)Nc1cc(ON=C(C)C)cc([N+](=O)[O-])c1,-2%,-10%,24%,-1%,-2%,-6%
CCc1cccc(OCCCCNCCCOC)c1,-11%,?,?,13µM*,-19%,6.3µM*
CS(=O)(=O)N1CCC2(CCCN(c3cccc(-c4ccccc4)c3)C2)CC1,.,.,.,-4%[12.7 µM],-18%,.
Cc1cccc(-c2noc(-c3ccccc3OCC(=O)Nc3ccc([N+](=O)[O-])cc3)n2)c1,.,-34%,-15%,?,7%,28µM*
CCNC(=S)N1CCN(c2ccccn2)CC1,-19%,-1%,31%,7%,34%,-5%
O=C(Cc1ccccc1)NN1C(=O)/C(=C/c2ccccc2C(=O)O)SC1=S,-7%,-3%,26%,?,1%,-18%
NS(=O)(=O)c1ccc(N/N=C/c2ccccc2C(=O)O)c([N+](=O)[O-])c1,-9%,10%,-10%,-31%,-5%,-15%
CCC(C)N(C(=O)CSc1nnc(COc2ccccc2F)n1N)C1CCS(=O)(=O)C1 (stereo not drawn),1%,4%,37%,10%,-4%,-14%
CN(C)C(=S)NCc1ccccc1,2.7µM*,3%,-5%,.,?,25µM*
CC(C)c1ccc(NC(=O)C2CCCCC2C(=O)O)cc1 (stereo not drawn),4%,-6%,40%,25%[12.7 µM],-2%,-2%
Oc1ccccc1N=Nc1ccccc1O,5%,.,-16%,16µM*,11%,32µM*
N#Cc1ccc(Cl)cc1NC(=O)CSc1nc2nc(-c3cccs3)cc(C(F)(F)F)c2c(=O)[nH]1,.,-2%,.,15%[59 µM],.,.
CC(C)Cc1cc(C(=O)O)n[nH]1,-3%,50µM*,1%,-49%[12.7 µM],-7%,25µM*

# Screening results from PubChem BioAssay.
